ELG1 genotox – genotoxicity induction in ELG1-luciferase HEK293T cells | HEK293T ELG1-luciferase reporter, luminescence, 16 h | Potency, µM (doses to about 46 µM), most hits filed as activators | 1.3% of 330,000 active | AID 504466; further: nearly all actives have a fitted effect of over 60% in size
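Genotoxic stress is detected as increased luminescence from luciferase-tagged ELG1 in HEK293T cells, measured with ONE-Glo after a 16 hr treatment at 37 °C.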
ELG1 DNA repair – blocks ELG1-dependent DNA repair in HEK293T cells | HEK293T ELG1-luciferase reporter, luminescence, 16 h; DNA damage induced by 5-fluorouridine | Potency, µM (titrated, usually from 46.1 µM), most hits filed as inhibitors | 2.3% of 330,000 active | AID 504467; further: nearly all actives have a fitted effect of over 55% in size
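Quantitative HTS, concentration-response format. 2,000 cells/well co-treated with 5-fluorouridine and compound, 16 hr in 5% CO2 at 37 °C; ONE-Glo luminescence read after 30 min.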
SMN2 splice enh – enhancers of SMN2 splice variant expression; HEK293 SMN2-luciferase splicing reporter, luminescence, 30-36 h; Potency, µM (highest dose often 46.1 µM), most hits filed as activators; 2.8% of 210,000 active; AID 1458; further: nearly all actives have a fitted effect of over 55% in size
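qHTS luciferase splicing reporter: luminescence rises when SMN2 exon 7 is included in transfected HEK293 cells. Compound exposure lasted 30-36 h at 37C, with 4.5 mM final sodium butyrate as control, followed by a ONE-Glo read.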
Rab9 promoter act – activates the Rab9 promoter; Huh7 Rab9 promoter-luciferase reporter, luminescence, 24 h; 2.8% of 320,000 active; AID 485297; Potency, µM (highest dose often 9.22 µM), actives largely listed as activators; further: nearly all actives have a fitted effect of over 60% in size
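Promoter activation is measured as luciferase luminescence in Huh7 cells stably transfected with a Rab9 promoter–luciferase construct, following 24 h compound exposure at 37 °C and 10 min reagent incubation at ambient temperature.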
FLuc counter – counter-screen for miR-21 project: firefly luciferase inhibitors or activators. 6.9% of 360,000 active. P08659. Potency, µM (highest dose often 57.5 µM), actives largely listed as inhibitors. purified FLuc, Km substrates, luminescence inhibition; further: nearly all actives have a fitted effect of over 55% in size
Target sequence (P08659 whole entry, looked up): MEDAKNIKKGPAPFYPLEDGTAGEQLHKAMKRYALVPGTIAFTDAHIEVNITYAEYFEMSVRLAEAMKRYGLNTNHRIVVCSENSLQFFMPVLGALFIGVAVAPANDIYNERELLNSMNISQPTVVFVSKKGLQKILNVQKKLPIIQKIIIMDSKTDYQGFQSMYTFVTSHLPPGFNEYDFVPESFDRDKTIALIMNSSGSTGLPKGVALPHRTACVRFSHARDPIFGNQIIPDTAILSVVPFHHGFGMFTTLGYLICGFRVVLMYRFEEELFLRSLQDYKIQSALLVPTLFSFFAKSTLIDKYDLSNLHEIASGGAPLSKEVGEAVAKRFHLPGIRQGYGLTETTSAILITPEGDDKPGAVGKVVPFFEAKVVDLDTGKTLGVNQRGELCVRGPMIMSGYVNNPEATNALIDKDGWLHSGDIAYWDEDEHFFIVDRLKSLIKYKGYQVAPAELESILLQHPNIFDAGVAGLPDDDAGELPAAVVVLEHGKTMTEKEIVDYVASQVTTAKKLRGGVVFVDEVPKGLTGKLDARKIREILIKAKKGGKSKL
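Purified P. pyralis luciferase, 10 nM final, with Km-level 10 uM D-luciferin and 10 uM ATP in 50 mM Tris acetate pH 7.5, 10 mM Mg acetate, 0.01% Tween-20, 0.05% BSA; 6-point qHTS titration about 60 µM downward; luminescence read.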
NPC1 promoter act – activates the NPC1 promoter. Huh7 NPC1 promoter luciferase reporter, 24 h. Potency, µM (doses to about 9.22 µM), hits mostly activators. 2.4% of 320,000 active. AID 485313; further: nearly all actives have a fitted effect of over 60% in size
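Compounds in DMSO were transferred onto Huh7 NPC1-luciferase reporter cells pre-incubated 2 h; after 24 h at 37 °C, Amplite reagent was dispensed and luminescence recorded 10 min later.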
A number is an active result; [ ] = dose if it differs, or a comment. An excerpt weighted towards active compounds, which were near 9.2% of everything screened. The call rests on the fitted dose curve; in most records, active means well fitted curve in the direction sought with a large enough effect; inconclusive means small, poorly fitted or top-dose-only effect, or another doubt; inactive means no such curve, though single readings can be large; an effect the other way counts as inactive or inconclusive.

Results for CCCN1Cc2cccc(C(=O)Nc3ccc4c(c3)OCCO4)c2C1=O ?
ELG1 genotox: inactive; ELG1 DNA repair: inactive; SMN2 splice enh: inactive; Rab9 promoter act: inactive; FLuc counter: 15µM; NPC1 promoter act: inactive

How did CC(C)C/C=C1\CCc2c([nH]c3ccccc23)C1=O do in these assays?
ELG1 genotox: inconclusive; ELG1 DNA repair: inconclusive; Rab9 promoter act: 2.8µM; FLuc counter: inconclusive; NPC1 promoter act: inactive

What do the screens show for `COC(=O)c1sccc1NC(=O)c1cccnc1`?
SMN2 splice enh: inactive; FLuc counter: inactive

Results for CC1CCc2c(sc(NC(=O)c3ccc(-c4ccccc4[N+](=O)[O-])o3)c2C#N)C1 (stereo not given) ?
ELG1 genotox: inactive; ELG1 DNA repair: inactive; SMN2 splice enh: inactive; Rab9 promoter act: inactive; FLuc counter: 10.7µM; NPC1 promoter act: inactive

Results for CCN(CC(=O)NCc1cccs1)C(=O)COc1ccc(C(C)=O)cc1 ?
ELG1 genotox: inactive; ELG1 DNA repair: inactive; Rab9 promoter act: inactive; FLuc counter: inactive; NPC1 promoter act: inactive

How did Cc1nn(-c2ccccc2)c(Cl)c1/C=N/Nc1nncc(=O)[nH]1 do in these assays?
ELG1 genotox: inactive; ELG1 DNA repair: inactive; Rab9 promoter act: inactive; FLuc counter: 15.1µM; NPC1 promoter act: inactive

What do the screens show for `Cc1ccnc(NC(=O)/C=C/c2cccs2)c1`?
ELG1 genotox: inconclusive; ELG1 DNA repair: inconclusive; SMN2 splice enh: 4µM; Rab9 promoter act: 0.63µM; FLuc counter: 3µM; NPC1 promoter act: 0.63µM

What do the screens show for `Cc1ccc(C(=O)CC2(O)C(=O)N(Cc3ccccc3)c3ccccc32)c(C)c1` (stereo not given)?
SMN2 splice enh: inactive; FLuc counter: 19µM

What do the screens show for `CCOC(=O)c1ccccc1NC(=O)Cc1ccc(OC)c(S(=O)(=O)N2CCOCC2)c1`?
ELG1 genotox: inactive; ELG1 DNA repair: inactive

What do the screens show for `O=C(CNC(=O)c1ccco1)Nc1ccc2c(c1)OCCO2`?
ELG1 genotox: 1.16µM; ELG1 DNA repair: inconclusive; Rab9 promoter act: 1µM; FLuc counter: 6.01µM; NPC1 promoter act: 1.78µM

Results for C=CCn1c(SCc2ccc(Cl)cc2)nc2cc(C(=O)N3CCC(C(N)=O)CC3)ccc2c1=O ?
ELG1 genotox: inactive; ELG1 DNA repair: 8.2µM; SMN2 splice enh: inactive; Rab9 promoter act: inactive; FLuc counter: inactive; NPC1 promoter act: inactive

How did COc1cc(/C=N/NC(=O)c2ccccc2)ccc1O do in these assays?
ELG1 genotox: inconclusive; ELG1 DNA repair: inconclusive; SMN2 splice enh: inactive; Rab9 promoter act: inactive; FLuc counter: inconclusive; NPC1 promoter act: inactive

Results for COc1ccc(/C=C(\C#N)c2cc(OC)c(OC)cc2[N+](=O)[O-])cc1 ?
ELG1 genotox: inactive; ELG1 DNA repair: inactive; Rab9 promoter act: inactive; FLuc counter: 9.5µM; NPC1 promoter act: inactive

What do the screens show for `O=C(c1ccccc1)n1ccc(-c2cccs2)n1`?
ELG1 genotox: inactive; ELG1 DNA repair: inactive; Rab9 promoter act: inactive; FLuc counter: 6µM; NPC1 promoter act: inactive

Results for CC(OC(=O)c1cc(=O)[nH]c2ccccc12)C(=O)NC1CCCCC1C (stereo not given) ?
ELG1 genotox: inactive; ELG1 DNA repair: inactive; Rab9 promoter act: inactive; FLuc counter: inactive; NPC1 promoter act: inactive

What do the screens show for `CCOc1ccc(Nc2nc(Cc3nnc(SCC(N)=O)o3)cs2)cc1`?
ELG1 genotox: inactive; ELG1 DNA repair: inactive; SMN2 splice enh: inactive; Rab9 promoter act: inactive; FLuc counter: 15µM; NPC1 promoter act: inactive

Results for NC(=O)c1ccccc1N/C=C1\CCCCC1=O ?
ELG1 genotox: inactive; ELG1 DNA repair: inactive; SMN2 splice enh: inactive; Rab9 promoter act: inactive; FLuc counter: inactive; NPC1 promoter act: inactive

What do the screens show for `CCOC(=O)Cc1csc(NC(=O)c2ccc(Br)o2)n1`?
ELG1 genotox: inactive; ELG1 DNA repair: inactive; SMN2 splice enh: inactive; Rab9 promoter act: inactive; FLuc counter: inconclusive; NPC1 promoter act: inactive

What do the screens show for `O=C(Nc1ccccc1)Nc1n[nH]c2nnc(-c3ccccc3)c(-c3ccccc3)c12`?
ELG1 genotox: inactive; ELG1 DNA repair: inactive; Rab9 promoter act: inactive; FLuc counter: inactive; NPC1 promoter act: inactive

Results for CCOc1ccc(NC(=O)NC2CCCCCCC2)cc1 ?
ELG1 genotox: 10µM; ELG1 DNA repair: inconclusive; Rab9 promoter act: 3.5µM; FLuc counter: 5.4µM; NPC1 promoter act: 1.8µM

What do the screens show for `COC(=O)C(=Cc1ccc(OCc2ccc([N+](=O)[O-])cc2)c(OC)c1)C(=O)OC`?
ELG1 genotox: inconclusive; ELG1 DNA repair: inconclusive; SMN2 splice enh: 16µM; Rab9 promoter act: inactive; FLuc counter: 9.5µM; NPC1 promoter act: inactive

How did Cc1ccc(C)c(CN2CCC(CNC(=O)Nc3ccc(F)c(Cl)c3)CC2)c1 do in these assays?
ELG1 genotox: inactive; ELG1 DNA repair: inactive; Rab9 promoter act: inactive; FLuc counter: inactive; NPC1 promoter act: inactive

Results for COc1cccc(NC(=O)COC(=O)c2nc3nccc(C)n3n2)c1 ?
ELG1 genotox: inactive; ELG1 DNA repair: inactive; SMN2 splice enh: inactive; Rab9 promoter act: inactive; FLuc counter: inactive; NPC1 promoter act: inactive

How did O=C(COC(=O)CCC(=O)c1cccs1)Nc1ccccc1C(F)(F)F do in these assays?
ELG1 genotox: inactive; ELG1 DNA repair: inactive

Results for O=C(CN1C(=O)c2ccccc2C1=O)c1ccc(F)cc1 ?
ELG1 genotox: inactive; ELG1 DNA repair: inconclusive; Rab9 promoter act: inactive; FLuc counter: inconclusive; NPC1 promoter act: inactive

What do the screens show for `COc1ccccc1N1CCN(/N=C\c2cccnc2)CC1`?
ELG1 genotox: inactive; ELG1 DNA repair: inconclusive; Rab9 promoter act: inactive; FLuc counter: inactive; NPC1 promoter act: inactive

What do the screens show for `CC(=O)Nc1ccc(C(=O)OCCc2ccccc2)cc1`?
ELG1 genotox: inconclusive; ELG1 DNA repair: inconclusive; Rab9 promoter act: inactive; FLuc counter: 12µM; NPC1 promoter act: inactive

What do the screens show for `Fc1ccc(-c2cn3cc(Cc4ccccc4)sc3n2)cc1`?
SMN2 splice enh: 6.3µM; FLuc counter: 0.12µM

How did Nc1cc(C(F)(F)F)ccc1NCCc1ccccn1 do in these assays?
ELG1 genotox: inactive; ELG1 DNA repair: inactive; Rab9 promoter act: inactive; FLuc counter: inactive; NPC1 promoter act: inactive

Results for Cc1cccc([C@@H]2[C@@H]3C(=O)N(Cc4ccccc4)C(=O)[C@@H]3[C@]3(CC(C)C)C(=O)N(c4cccc(F)c4)C(=O)N23)c1 ?
ELG1 genotox: inactive; ELG1 DNA repair: inconclusive; Rab9 promoter act: inactive; FLuc counter: inactive; NPC1 promoter act: inactive

Results for c1ccc2c(-c3c[nH]c4ccccc34)c3ccccc3nc2c1 ?
ELG1 genotox: inactive; ELG1 DNA repair: inconclusive; SMN2 splice enh: inactive; Rab9 promoter act: inactive; FLuc counter: inactive; NPC1 promoter act: inactive

What do the screens show for `COc1cccc(N/N=C/c2cccc(Br)c2O)c1`?
ELG1 genotox: inconclusive; ELG1 DNA repair: inconclusive; Rab9 promoter act: inconclusive; FLuc counter: 6.75µM; NPC1 promoter act: inconclusive

Source: PubChem (National Center for Advancing Translational Sciences (NCATS))
